Data published in article PMC4336329 (PLoS ONE, 2015).
Screen size: about 310,000 compounds; about 14,000 (4.5%) showed an effect of 50% or more. The effect is printed as a negative number. The full list was thinned out, with strong results kept by preference.

Each molecule was assayed against human ether-à-go-go-related gene (hERG) potassium channel (human, UniProt Q12809) (assay: primary screen, population patch clamp on CHO cells stably expressing hERG; higher = less effect of the substance).
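Note: peak tail current of the secondary pulse compared with the same well before compound.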

human ether-à-go-go-related gene (hERG) potassium channel, sequence (Q12809 whole entry, looked up): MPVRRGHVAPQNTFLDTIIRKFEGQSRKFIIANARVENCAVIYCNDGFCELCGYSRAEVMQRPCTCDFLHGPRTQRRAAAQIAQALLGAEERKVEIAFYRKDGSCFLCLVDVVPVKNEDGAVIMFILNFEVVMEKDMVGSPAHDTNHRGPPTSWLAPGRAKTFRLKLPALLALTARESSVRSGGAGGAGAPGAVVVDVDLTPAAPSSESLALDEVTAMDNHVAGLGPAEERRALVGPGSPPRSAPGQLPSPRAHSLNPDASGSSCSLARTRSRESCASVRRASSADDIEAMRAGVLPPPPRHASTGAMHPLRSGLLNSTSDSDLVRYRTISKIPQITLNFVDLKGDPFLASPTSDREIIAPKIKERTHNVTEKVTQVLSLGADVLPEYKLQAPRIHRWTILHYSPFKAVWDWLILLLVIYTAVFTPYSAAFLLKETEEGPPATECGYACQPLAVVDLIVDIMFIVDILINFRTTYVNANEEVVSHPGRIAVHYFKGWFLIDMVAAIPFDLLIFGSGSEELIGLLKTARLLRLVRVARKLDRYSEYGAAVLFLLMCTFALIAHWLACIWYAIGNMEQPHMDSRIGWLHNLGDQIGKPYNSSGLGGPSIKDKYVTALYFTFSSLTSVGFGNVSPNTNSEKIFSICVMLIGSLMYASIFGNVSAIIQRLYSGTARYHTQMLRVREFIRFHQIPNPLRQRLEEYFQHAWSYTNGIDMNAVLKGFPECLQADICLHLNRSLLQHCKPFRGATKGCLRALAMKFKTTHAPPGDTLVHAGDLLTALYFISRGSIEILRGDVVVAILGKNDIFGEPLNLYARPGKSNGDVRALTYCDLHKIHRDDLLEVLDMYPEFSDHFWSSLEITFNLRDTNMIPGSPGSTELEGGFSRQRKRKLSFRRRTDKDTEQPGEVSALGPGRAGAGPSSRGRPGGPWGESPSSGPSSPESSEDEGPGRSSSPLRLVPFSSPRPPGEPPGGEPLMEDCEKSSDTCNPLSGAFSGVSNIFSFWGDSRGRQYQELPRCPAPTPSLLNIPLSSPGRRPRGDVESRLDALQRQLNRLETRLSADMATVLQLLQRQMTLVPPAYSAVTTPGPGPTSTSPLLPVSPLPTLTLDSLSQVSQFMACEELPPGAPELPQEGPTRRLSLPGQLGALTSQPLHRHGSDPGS

| SMILES | hERG current change (%, negative = inhibition) at 10uM [%] |
| --- | --- |
| COc1ccc(N2CCN(c3ccc4nnc(CCC(=O)Nc5ccc(C)cc5)n4n3)CC2)cc1 | -70.1 |
| CC(C)c1ccc(CN(C)C(=O)c2ccc(S(=O)(=O)NCc3ccco3)cc2)cc1 | -33.7 |
| CC(=O)Oc1ccccc1N1C(=O)c2ccc(C(=O)O)cc2C1=O | 11.3 |
| CCOC(=O)C1CCN(S(=O)(=O)c2ccc(C)c(C(=O)NC3CCCCC3)c2)CC1 | -55.8 |
| Cc1c(Cl)c([N+](=O)[O-])nn1CCCC(=O)N1CCN(c2ccccc2)CC1 | -58 |
| Cc1ccccc1OCC(O)CN1CCN(c2ccccn2)CC1.Cl (stereo not shown) | -48.8 |
| COc1ccc(-c2cc(C(=O)N3CCN(c4cccc(C)c4C)CC3)c3ccccc3n2)cc1OC | 22.9 |
| O=C(COC(=O)C1CC1)Nc1ncc(Cl)cc1Cl | 8.23 |
| COC(=O)c1c(C(=O)OC)c2cc(C)ccn2c1Cl | -24.9 |
| O=C(CSc1ncnc2sc3c(c12)CCCC3)c1ccco1 | 6.66 |
| Cc1ccc(C(OCC(O)CN2CCCCC2)c2ccccc2)cc1 (stereo not shown) | -86.6 |
| CS(=O)(=O)c1ccc(C(=O)NC2CCCc3ccccc32)cc1 (stereo not shown) | 20 |
| O=C1CC(N2CCC(c3nc4ccccc4o3)CC2)C(=O)N1c1ccc(Cl)c(C(F)(F)F)c1 (stereo not shown) | 6.87 |
| COc1ccccc1N1CCN(CCCCOc2ccc(C)cc2C)CC1.O=C(O)C(=O)O | -50.3 |
| COc1ccc(C(=O)COc2ccc3ccc(=O)oc3c2)cc1 | -3.32 |
| CCOC(=O)C1CCCN(Cc2ccc(O)c(OC)c2)C1 (stereo not shown) | -6.59 |
| COc1cc(OC)c(C(=O)Nc2cc(Cl)ccc2-n2cncn2)cc1OC | -55 |
| CCC(C)(C)NC(=O)C(c1ccc(OC)cc1)N(C(=O)CCC(=O)Nc1cc(C)on1)c1ccc(OC)c(OC)c1 (stereo not shown) | 3.38 |
| Cc1ccc2nc3sc(C(=O)N4CCCc5ccccc54)c(N)c3cc2c1 | 2.69 |
| CCc1nn(CCCC(=O)N2CCc3ccccc3C2)c(=O)c2cc3occc3n12 | -29 |
| CC1Sc2ccc(C(=O)NCc3cccc(C(F)(F)F)c3)cc2NC1=O (stereo not shown) | -4.86 |
| CSc1nc(C)c2c(n1)N(c1ccc(O)cc1)CC2 | 4.88 |
| O=[N+]([O-])c1ccc(CNc2cccc(Cl)c2)s1 | -28.3 |

| SMILES | hERG current change (%, negative = inhibition) at 10uM [%] |
| --- | --- |
| O=C(c1ccco1)N1CCN(C(=O)c2cn(-c3ccccc3)nc2-c2ccccc2)CC1 | -86.5 |
| COc1cccc(C2C(C(=O)c3sc(C)nc3C)=C(O)C(=O)N2CCN2CCOCC2)c1 (stereo not shown) | 10.8 |
| CCn1cc(C(=O)NCCCOC)c(=O)c2cc(S(=O)(=O)N3CCCC3)ccc21 | -4.05 |
| CCOC(=O)C1=NN(C(=O)c2ccccc2)C(O)(c2ccc(C)cc2)C1 (stereo not shown) | -17.2 |
| Cc1cccc(OCC(=O)Nc2ccccc2N2CCCCC2)c1C | -21.9 |
| O=C(Nc1nc2ccccc2[nH]1)c1ccc(OC(F)F)cc1 | -11 |
| O=C(Cc1ccccc1)NCC(=O)Nc1ccccc1Br | 16.8 |
| COc1ccc(OC)c(C(=O)Cn2nnc3ccccc3c2=O)c1 | 9.14 |
| CSc1ccc(CN(C)C(=O)CSCC(=O)Nc2ccc(C)cc2)cc1 | -73 |
| Cc1ccc(S(=O)(=O)N(C)C)cc1NC(=S)NC(C)CCC(C)C (stereo not shown) | -14 |
| COc1cccc(CC2(CO)CCCN(Cc3nc(-c4cccs4)oc3C)C2)c1 (stereo not shown) | -64.5 |
| Cc1cccc(Cn2ccc(NC(=O)c3ccc4c(c3)OCO4)n2)c1 | -34.3 |
| CC1CCN(CCCNC(=O)CN2C(=O)CSc3ccc(S(=O)(=O)N4CCC(C)CC4)cc32)CC1 | -54.5 |
| CSc1nc2sc3c(c2c(=O)n1C)CCCC3 | -13.5 |
| CC(C)(C)C(=O)NC(NC(=O)C(C)(C)C)c1ccc([N+](=O)[O-])cc1 | 8.18 |
| CN1C(=O)OC(C)(CCc2ccccc2)C1(C)O (stereo not shown) | 11.5 |
| O=C(CN1CCN(C(=O)c2c(F)cccc2F)CC1)Nc1ccccc1F | -11.3 |
| C=CCN1N=C(/C=C/c2ccc(OC)cc2)CCC1=O | 6.48 |
| COc1ccc(CN(C(=O)c2cc3ccccc3oc2=O)C2CCS(=O)(=O)C2)cc1 (stereo not shown) | -18.9 |
| CC(CN1CCCCC1)c1ccccc1.O=C(O)C(=O)O (stereo not shown) | 13.1 |
| Cc1nnc(NCCc2ccccc2)c2ccccc12 | -18.1 |
| O=S(=O)(c1ccc(F)cc1)N1CCCC(c2nc(-c3ccc(F)cc3)no2)C1 (stereo not shown) | -13.9 |
| Fc1ccc(C2c3cccn3CCN2C(=S)Nc2cccc(Br)c2)cc1 (stereo not shown) | 19.4 |

| SMILES | hERG current change (%, negative = inhibition) at 10uM [%] |
| --- | --- |
| O=C(O)COc1ccc(S(=O)(=O)NCCc2ccccc2)cc1 | 6.4 |
| O=C(CNS(=O)(=O)c1ccccc1)NCC(=O)OCc1ccc(Br)cc1 | -6.92 |
| O=C(NCc1cccnc1)c1cccc2c1C(=O)N(C1CCCCC1)C2 | -15.3 |
| N=C1/C(=C\c2coc3ccccc3c2=O)C(=O)N=C2SC=CN12 | 15.3 |
| Nc1nonc1-n1nnc(C(=O)N/N=C/c2cccc(O)c2)c1CN1CCCC1 | 7.84 |
| COC(=O)c1ccccc1NC(=S)N(Cc1ccc2c(c1)OCO2)Cc1cc2cc(C)ccc2[nH]c1=O | 0.949 |
| Cc1ccc(C2(C)NC(=O)N(CC(=O)N3CCN(S(=O)(=O)c4ccc(Cl)s4)CC3)C2=O)cc1 (stereo not shown) | -58 |
| O=C(NC1CCCC1)C(c1ccncc1)N(Cc1ccco1)C(=O)c1ccc(-c2ccccc2)[nH]1 (stereo not shown) | 1.38 |
| Cc1ccc(-c2nc(C#N)c(N3CCC(C(N)=O)CC3)o2)cc1 | -23.7 |
| C#CCn1cnc2c(cnn2-c2ccc(C)c(C)c2)c1=O | 3.21 |
| Cc1cc(C)n2nc(-c3sccc3-n3c(C)ccc3C)cc2n1 | 17.3 |
| O=C(C[n+]1cccc(CO)c1)Nc1nc2ccccc2s1.[Cl-] | -9.18 |
| NC(=O)C1CCN(C(=O)c2ccc3c(c2)S(=O)(=O)c2ccccc2C3=O)CC1 | 2.8 |
| Cc1cc(C)nc(Nc2nc(C)c3cc4c(cc3n2)OCO4)n1 | -3.78 |
| CCOc1ccc(C(=O)Nn2cnnc2)cc1OCC | -70.4 |
| Cc1sc2ncnc(NCCCO)c2c1C | 5.08 |
| CSc1ccccc1C(=O)Nc1cc2c(cc1C(=O)O)OCCCO2 | 18.2 |
| COc1ccccc1C(=O)O/N=C(\c1ccccc1)c1ccncc1 | -14.4 |
| CCN(CC)CCCNC(=O)c1csc(Nc2cccc3ccccc23)n1 | -71.6 |
| Cc1ccc(NC(=O)C2CCCC2)cc1Cl | -2.92 |
| Cc1ccc(C(=O)Nc2c(C)n(C)n(-c3ccccc3)c2=O)cc1S(=O)(=O)N1CCOCC1 | 0.249 |
| NS(=O)(=O)c1ccc(CCNC(=O)c2ccccc2OCc2ccc(F)cc2)cc1 | 4.16 |
| CC(=O)c1ccc(N2CCN(S(=O)(=O)c3ccc4c(c3)NC(=O)CC(=O)N4)CC2)cc1 | 13.4 |

| SMILES | hERG current change (%, negative = inhibition) at 10uM [%] |
| --- | --- |
| COc1ccc(C(=O)NCC(=O)OCc2ccc(F)cc2Cl)cc1OC | -1.96 |
| Cc1ccc(/C=C/C(=O)N2CCCN(C(=O)/C=C/c3ccc(C)cc3)CC2)cc1 | -74.8 |
| Cc1cccc(NC(=O)CCC(=O)c2cccs2)n1 | 12 |
| O=C(Nc1ccccc1)C(O)C(O)C(=O)Nc1ccccc1 (stereo not shown) | 16.8 |
| O=C(CSc1nc2ccccc2c(=O)n1-c1ccccc1Cl)NC1CCS(=O)(=O)C1 (stereo not shown) | 6.55 |
| O=C(NCc1ccccn1)C1CCN(Cc2cccc(OCc3ccccc3)c2)CC1.O=C(O)C(=O)O | -35.7 |
| CN(C)CCNC(=O)/C(=C/c1ccc(-c2ccc(Cl)cc2)o1)NC(=O)c1ccccc1 | -80.9 |
| Cc1ccc(N2CCN(CCc3nc4cc(NC(=O)c5ccco5)ccc4n3C)CC2)cc1 | -70.7 |
| COc1cc(NS(=O)(=O)c2ccc(NC(=O)C34CC5CC(CC(C5)C3)C4)cc2)ncn1 | -4.59 |
| COc1ccc(S(=O)(=O)N2CCC(Cc3ccccc3)CC2)cc1NC(C)=O | 20.5 |
| Cc1nn(S(=O)(=O)c2ccc(Cl)cc2)c(C)c1S(=O)(=O)N1CCOCC1 | 20.9 |
| O=C(NCCCn1ccnc1)C1CCCN(S(=O)(=O)c2ccc(F)cc2)C1 (stereo not shown) | 10.7 |
| CCN(CC)CCCN(C(=O)c1ccc(Br)cc1)c1nc(-c2ccc(OC)cc2)cs1.Cl | -73.2 |
| CCOc1cnn(-c2cc(Oc3ccc(C)cc3)ncn2)c(=O)c1Cl | -12.4 |
| Cc1ccc(C2CC(=O)C=C(NCc3ccccc3)C2)cc1 (stereo not shown) | -38.8 |
| CC(=O)c1ccc(C(=O)N2CCC(CO)(Cc3cccc(C(F)(F)F)c3)CC2)cc1 | -74.6 |
| COCCn1c(=N)c(C(=O)NCc2ccco2)cc2c(=O)n3ccccc3nc21 | -78.1 |
| Cc1ccc(CNC(=O)c2csc3c2CCCCC3)cc1 | 2.19 |
| N/C(Cc1nc(-c2ccc(F)cc2)cs1)=N\O | 13.7 |
| COCCNC(=O)c1c(N)n(-c2cccc(C)c2)c2nc3ccccc3nc12 | -24.7 |
| Cc1cc(C(=O)COC(=O)c2cccn2C)c(C)n1Cc1ccco1 | 21.4 |
| COc1ccc(CNC(=S)N/N=C(/C)c2ccccc2)cc1 | -6.47 |
